Screening results from PubChem BioAssay.
Pf growth 48h = inhibits P. falciparum growth in the first generation, 48 h; P. falciparum luciferase growth in erythrocytes, 48 h; Potency, µM (top dose mostly 28.7 µM), actives largely listed as inhibitors; 5.9% of 310,000 active
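Firefly luciferase activity from engineered P. falciparum reports growth; inhibitors lower the luminescent signal. Cultures contained 2% hematocrit erythrocytes at 0.1% final parasitemia.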
NS1 function inh = inhibitors of influenza NS1 protein function. 0.4% of 270,000 active. Potency, µM (series often up to 46.1 µM); calls by dose curve; further: actives are rising curves; nearly all actives have a fitted effect of over 50% in size
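A cell-based growth assay was used: compounds that relieve NS1-induced slow growth of budding yeast raise OD600. Assay medium was yeast nitrogen base with ammonium sulphate and -URA supplement, pH 6.0, with 2% galactose.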
CHX counter = counter-screen hit for Shiga toxin inhibitors, cycloheximide; cell reporter, cycloheximide protein synthesis inhibition counterscreen; max response, %; 12% of 300,000 active; in the data active means max response mostly above about 13%, no sharp cut-off; inactive means mostly below about 14%; further: read at 38.3 µM for the half of the compounds with a filed dose
Sm TGR block = blocks Schistosoma mansoni thioredoxin glutathione reductase. purified TGR, DTNB reduction, TNB absorbance 405 nm. 3% of 360,000 active. Q962Y6. Potency, µM (highest dose often 114 µM), most hits filed as inhibitors. AID 485364; further: nearly all actives have a fitted effect of over 60% in size
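First, TGR (20 nM dispensed) and NADPH were mixed with compound. Second, a 15 min room-temperature incubation followed. Third, further NADPH and then DTNB were added to start the reaction. Finally, TNB absorbance was monitored kinetically.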
Shiga toxin inh = Shiga toxin inhibition; Vero cells, Shiga toxin protein synthesis inhibition reporter; inhibition, % at 38.7 µM; 9.2% of 290,000 active; in the data active means inhibition mostly above about 28%, no sharp cut-off; inactive means mostly below about 43%
Pf growth 96h = inhibits malaria parasite growth, 96 h | Potency, µM (highest dose often 28.7 µM), usual class: inhibitors | P. falciparum luciferase reporter growth, 96 h | 6.9% of 320,000 active
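Cell-based qHTS: luciferase-tagged P. falciparum in erythrocytes (2% hematocrit, 0.05% parasitemia final) incubated with compounds for 96 hours, 37 C, 5% CO2; luciferase detection reagent then added and luminescence measured.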
Hits are given with their value. This is a sample that favours compounds with a hit; in the whole collection about 21% have one here. Unless noted, the call rests on the fitted dose curve; in most records, active means well fitted curve in the direction sought with a large enough effect; inconclusive means small, poorly fitted or top-dose-only effect, or another doubt; inactive means no such curve, though single readings can be large; an effect the other way counts as inactive or inconclusive.

For C=CCN1CCN(C(=O)CSc2ccccc2)CC1 the results were Pf growth 48h inactive, NS1 function inh inactive, CHX counter 34, Sm TGR block inactive, Shiga toxin inh 32 and Pf growth 96h inactive.
`Cc1cc(O)c(/C=N/Nc2ccccc2)c(=O)o1` gave Pf growth 48h inactive, NS1 function inh inactive, CHX counter 19.8, Sm TGR block inactive, Shiga toxin inh inactive and Pf growth 96h inactive.
CCOC(=O)C(=O)/C(C#N)=C/Nc1ccccc1 was read as NS1 function inh inactive, CHX counter inactive, Sm TGR block inactive, Shiga toxin inh inactive and Pf growth 96h inactive.
`Cc1ccc(NC(=O)CSC(C)c2nc3ccccc3c(=O)[nH]2)cc1` (centres undefined) gave Pf growth 48h inactive, NS1 function inh inactive, CHX counter inactive, Sm TGR block inactive, Shiga toxin inh inactive and Pf growth 96h 15µM.
Screening COc1cccc(CN2CCNC(=O)C2CC(=O)NCc2cn3ccccc3n2)c1OC (centres undefined) returned Pf growth 48h inactive, NS1 function inh inactive, CHX counter inactive, Sm TGR block inconclusive, Shiga toxin inh inactive and Pf growth 96h 10.4µM.
COC(=O)C1=C(C)NC(=S)NC1c1ccc(OCC(=O)N2CCCCC2)c(OC)c1 (centres undefined) was read as Pf growth 48h inconclusive, NS1 function inh inactive, CHX counter inactive, Sm TGR block inactive, Shiga toxin inh inactive and Pf growth 96h inactive.
Screening COC(=O)c1cccc(NC(=O)CSc2nnc(-c3ccco3)o2)c1 returned Pf growth 48h inactive, NS1 function inh inactive, CHX counter inactive, Sm TGR block inactive, Shiga toxin inh inactive and Pf growth 96h inactive.
Screening CN(C)CCNC(=O)c1ccc(COc2ccc(Cl)cc2Cl)cc1 returned Pf growth 48h inconclusive, NS1 function inh inactive, CHX counter inactive, Sm TGR block inactive, Shiga toxin inh inactive and Pf growth 96h inactive.
Cc1cc(N2C(=O)C3C4C=CC(C4)C3C2=O)ccc1NC(=O)c1cccs1 (centres undefined) was read as Pf growth 48h inactive, NS1 function inh inactive, CHX counter inactive, Sm TGR block inactive, Shiga toxin inh inactive and Pf growth 96h inactive.
For CCOc1ccc(-c2nnc(SCC(=O)Nc3ccc(C)cc3C)o2)cc1 the results were Sm TGR block inactive.
CCCCCN1C(C(=O)c2ccccc2)=C(NC(=O)c2ccc(C)cc2)c2ccccc2S1(=O)=O was read as Sm TGR block inactive.
`CC[n+]1c(C)cc2c(sc3ccccc32)c1C` gave Pf growth 48h inconclusive, CHX counter inactive, Sm TGR block inconclusive, Shiga toxin inh inactive and Pf growth 96h inconclusive.
`O=C(/C=C/c1ccco1)NCC1OCCc2ccccc21` (centres undefined) gave Pf growth 48h inactive, NS1 function inh inactive, CHX counter inactive, Sm TGR block 0.501µM, Shiga toxin inh inactive and Pf growth 96h inactive.
For Nc1ccc(N(S(=O)(=O)c2ccccc2)S(=O)(=O)c2ccccc2)c(Cl)c1 the results were NS1 function inh inactive.
`COc1ccc(-c2nc3c4ccccc4ccn3c2CN2CCOCC2)cc1OC` gave Pf growth 48h inactive, NS1 function inh inactive, CHX counter 32, Sm TGR block inactive, Shiga toxin inh 74 and Pf growth 96h inactive.
O=C1C2CC=C(Cl)CC2C(=O)N1CN(Cc1ccco1)CN1C(=O)C2CC=C(Cl)CC2C1=O (centres undefined) was read as Pf growth 48h inactive, NS1 function inh inactive, CHX counter inactive, Sm TGR block 50.1µM, Shiga toxin inh inactive and Pf growth 96h inactive.
Screening Cc1ccc(C(=O)Nc2cccc(C(F)(F)F)c2)cc1Nc1ncnc2nc[nH]c12 returned Pf growth 48h 13.1µM, NS1 function inh inactive, CHX counter inactive, Sm TGR block inactive, Shiga toxin inh inactive and Pf growth 96h 13.1µM.
S=c1[nH]nc(-c2cccnc2)n1/N=C/C=C/c1ccco1 was read as Pf growth 48h inactive, NS1 function inh inactive, CHX counter inactive, Shiga toxin inh inactive and Pf growth 96h inactive.
CCN(Cc1ccc(OC)c(COC)c1)CC1CCCN(CCc2cccc(OC)c2)C1 (centres undefined) was read as Pf growth 48h inconclusive, NS1 function inh inactive, CHX counter inactive, Sm TGR block inactive, Shiga toxin inh inactive and Pf growth 96h inactive.
`COc1ccc(CNC(=O)C2CCN(c3cc(C(=O)Nc4cccc(OC)c4)ccn3)CC2)cc1` gave Pf growth 48h inactive, NS1 function inh inactive, CHX counter inactive, Sm TGR block inactive, Shiga toxin inh inactive and Pf growth 96h inactive.
CN(CC(=O)Nc1ccccc1C(F)(F)F)C(=O)COc1ccccc1Cc1ccccc1 was read as Pf growth 48h inconclusive, Sm TGR block inactive and Pf growth 96h inconclusive.
Screening CCCCSc1nnc(-c2ccc(NC(C)=O)cc2)n1C returned Pf growth 48h inactive, NS1 function inh inactive, CHX counter inactive, Sm TGR block inactive, Shiga toxin inh inactive and Pf growth 96h 7.38µM.
For CS(=O)(=O)N1CCN(c2ccc(NC(=O)c3cccnc3Cl)cc2)CC1 the results were Pf growth 48h inactive, NS1 function inh inactive, CHX counter inactive, Sm TGR block inactive and Shiga toxin inh inactive.
For CCc1cnc2c(c1SCC(=O)NCc1ccc(F)cc1)c(=O)n(C)c(=O)n2C the results were Sm TGR block inactive.
Screening CN1C(N)=NC(=O)/C1=C/c1ccccc1F returned Pf growth 48h inactive, CHX counter inactive, Sm TGR block inactive, Shiga toxin inh inactive and Pf growth 96h inconclusive.
Cc1ccc(NC(=O)C(NCc2ccccn2)c2ccccc2)cc1 (centres undefined) was read as Pf growth 48h inconclusive, CHX counter 37, Sm TGR block inactive, Shiga toxin inh 101 and Pf growth 96h inconclusive.
COC(=O)C1CN(C(=O)COc2cc(C)cc(C)c2)c2ccccc2O1 (centres undefined) was read as Pf growth 48h inactive, NS1 function inh inactive, CHX counter inactive, Sm TGR block inactive, Shiga toxin inh inactive and Pf growth 96h inconclusive.
Screening O=C(CCCCCN1C(=O)C2C3C=CC(C3)C2C1=O)Nc1nccs1 (centres undefined) returned NS1 function inh inactive, CHX counter inactive, Sm TGR block inactive, Shiga toxin inh inactive and Pf growth 96h 2.3µM.
`CCOC(=O)c1cnc2c(ccc3ccccc32)c1Cl` gave Pf growth 48h inconclusive, NS1 function inh inactive, CHX counter 21.4, Sm TGR block inactive, Shiga toxin inh 121.1 and Pf growth 96h inactive.
For Cc1ccc([N+](=O)[O-])cc1NC(=O)CCc1ccccc1 the results were Pf growth 48h inactive, CHX counter inactive, Sm TGR block inactive, Shiga toxin inh inactive and Pf growth 96h inactive.
`CCOC(=O)c1cnc(-c2cccc(OC)c2)[nH]c1=O` gave Pf growth 48h inactive, NS1 function inh inactive, CHX counter 15, Sm TGR block inactive, Shiga toxin inh inactive and Pf growth 96h inconclusive.
Screening COc1ccc(OC)c(N(CC(=O)NCCSCc2ccco2)S(=O)(=O)c2ccc(OC)c(OC)c2)c1 returned Pf growth 48h inactive, NS1 function inh inactive, CHX counter inactive, Sm TGR block inactive, Shiga toxin inh inactive and Pf growth 96h inactive.
